Assay outcomes as filed in PubChem BioAssay.
KB-3-1 cytotox = kills parental KB-3-1 adenocarcinoma cells | actives 1.4% (n = 400,000) | KB-3-1 viability, CellTiter-Glo ATP luminescence, 72 h | Potency, µM (top dose mostly 46.1 µM), most hits filed as cytotoxic; note: % is set by controls: 0 for no effect and ±100 for the full control effect; nearly all actives have a fitted effect of over 60% in size
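Parental KB-3-1 viability, qHTS format: 72 h compound exposure, 37 °C; CellTiter-Glo; media-only wells and DMSO plates as controls; concentration-effect fits on corrected data.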
HepG2 tox = HepG2 cytotoxicity, counter-screen for TGF-b inhibitors; HepG2 CAGA-GFP viability, ATP luminescence, 18 h; Potency, µM (titrated, usually from 46.1 µM), for inactives: top-dose activity change, negative = cytotoxicity, hits mostly cytotoxic; actives 0.76% (n = 410,000); AID 588856
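HepG2 CAGA-GFP cells (1000/well, DMEM with 1% FBS) received compound, then TGF-beta at 500 pg/mL final, and were incubated 18 hours at 37 degrees C. Viability was read by CellTiter-Glo luminescence. Media-only wells were set as complete cell-killing and DMSO as no toxicity.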
HT1080-NT tox = kills 2HG-producing HT-1080-NT fibrosarcoma cells. Potency, µM (doses to about 46.1 µM), for the others: top-dose activity, negative = less viability, usual class: cytotoxic. AID 686970. HT-1080-NT fibrosarcoma viability, CellTiter-Glo ATP luminescence, 48 h. actives 1.6% (n = 360,000);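 note: NT is the 2HG producing partner of a matched IDH1 knockdown line; 0% = DMSO-treated cells and -100% = media-only wells without cells; nearly all actives have a fitted effect of over 55% in size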
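Viability of the 2HG-overproducing fibrosarcoma line after 48 hours of compound exposure at 37 degrees C was determined by luminescence with CellTiter-Glo, and concentration-effect curves were then fitted and categorized.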
HT1080 IDH1KD tx = kills HT-1080 cells with IDH1 knockdown | actives 2% (n = 360,000) | HT-1080 IDH1 knockdown viability, ATP luminescence, 48 h | Potency, µM (top dose mostly 46.1 µM), inactives show at the highest dose activity, negative = toxicity, actives largely listed as cytotoxic | AID 686971;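 note: 0% = DMSO wells and -100% = cell-free medium wells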
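IDH1KD HT-1080 cells, 750/well, RPMI + 5% FBS; compound pinned after 2 h settling; 48 h, 37 °C; CellTiter-Glo luminescence; % activity normalised to DMSO and no-cell wells; curves fitted, classed by r2 and efficacy.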
TGFb inhibitor = inhibitors of TGF-b signaling | HepG2 CAGA-GFP TGF-b/SMAD3 reporter, GFP fluorescence, 18 h; TGF-beta stimulated, 500 pg/mL final | actives 1.2% (n = 410,000) | Potency, µM (series often up to 46.1 µM), for inactives: at the top dose activity, negative = inhibition, hits mostly inhibitors; note: % is set by controls: 0 for no effect and ±100 for the full control effect; nearly all actives have a fitted effect of over 65% in size
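First, reporter cells (HEPG2 CAGA-GFP) rested 2 h at 37 degrees C. Next, compounds were pinned in and TGF-beta added to 500 pg/mL final. After 18 h, GFP was imaged per cell and summed per well.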
KB-V1 cytotox = KB-V1 MDR subline cytotoxicity | KB-V1 MDR cells viability, CellTiter-Glo, 72 h | Potency, µM (top dose mostly 46.1 µM), usual class: cytotoxic | actives 3.4% (n = 400,000) | AID 1347076; note: % is set by controls: 0 for no effect and ±100 for the full control effect; nearly all actives have a fitted effect of over 60% in size
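Cytotoxicity via CellTiter-Glo luminescence after 72 h compound exposure at 37 degrees C. Cells: drug-selected KB-V1 line, DMEM phenol-red free plus 10% FBS. Compounds tested at multiple concentrations; normalized data fitted to concentration-effect curves.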
Starred values were filed as active, the others as inactive; i = inactive; ? = inconclusive; · = no result given; ! = a repeat was not active. Hits are enriched below; roughly 6.6% of the tested compounds scored in any of these assays. Calls come from the whole dose curve; as a rule, active = well fitted curve in the direction sought with a large enough effect; inconclusive = small, poorly fitted or top-dose-only effect, or another doubt; inactive = no such curve, though single readings can be large; an effect the other way counts as inactive or inconclusive. Potency is the fitted concentration of half-maximal effect.

SMILES	KB-3-1 cytotox	HepG2 tox	HT1080-NT tox	HT1080 IDH1KD tx	TGFb inhibitor	KB-V1 cytotox
CCCCC[C@H](C)N1C[C@H](COCc2ccccc2)Oc2cc(N3CC[C@H](N(C)C)C3)ccc2S1(=O)=O	?	·	?	21µM*	·	21µM*
COc1ccccc1OCCCn1c(=O)oc2ccccc21	i	4%	7%	2%	6%	i
Cc1ccc(Nc2ccc(NCc3ccccc3)nn2)cc1C	i	-19%	1%	-2%	-18%	?
Cc1ccc(C)c(Nc2ncnc3c2cnn3-c2ccc(F)cc2)c1	i	-38%	·	·	-11%	i
CCOC(=O)c1ccc(NC(=O)c2cc(=O)c3ccc(C)c(C)c3o2)cc1	i	12%	·	·	10%	i
C=C1CC(COc2ccc3c(C)c(Cl)c(=O)oc3c2)(c2ccccc2)OC1=O (stereo not drawn)	?	-99%	16µM*	6.5µM*	?	?
Cc1ccc(NC(=O)Cn2c(C)cc(C)c(C#N)c2=O)cc1	i	-2%	·	·	?	i
CCc1cccc(NC(=O)Cn2cc(C(=O)c3ccncc3)c(=O)c3cc(C)c(C)cc32)c1	·	-28%	·	·	·	·
CCN(Cc1ccccc1)C(=O)c1cnn(-c2ccc(F)cc2)c1-n1cccc1	i	-28%	·	·	-3%	?
Cc1nn(-c2ccccc2)c(C)c1NC(=O)COc1ccc(Br)cc1Cl	15µM*	-27%	?	?	0%	?
O=[N+]([O-])c1cc(C(F)(F)F)ccc1N1CCN(S(=O)(=O)c2ccc3c(c2)CCCC3)CC1	?	3%	8%	3%	?	5.2µM*
CCCCC[C@@H](C)N1C[C@@H](COCc2ccccc2)Oc2cc(N3CCC[C@@H]3CO)ccc2S1(=O)=O	?	·	?	?	·	16µM*
CN(Cc1cnc2nc(N)nc(N)c2n1)c1ccc(C(=O)NC(CCC(=O)O)C(=O)O)cc1 (stereo not drawn)	0.0052µM*	0.28µM*	0.23µM*	0.0065µM*	-27%	?
Cn1c(=O)c2c(nc(SCCN3CCOCC3)n2Cc2cccc3ccccc23)n(C)c1=O	i	-22%	-19%	?	-9%	4.1µM*
Cc1ccc(N/N=C(\Cc2nc3ccccc3[nH]2)c2ccccc2)cc1	1.2µM*	-1%	1.3µM*	0.92µM*	?	3.7µM*
Cc1cccc(Cn2cc(C(=O)Nc3ccc(S(N)(=O)=O)cc3)ccc2=O)c1	i	-21%	·	·	9%	i
CCOC(=O)c1c(NC(=O)CN2C(=O)NC(C)(c3ccccc3)C2=O)sc(C)c1C (stereo not drawn)	16µM*	13%	?	?	?	16µM*
CCSc1ncc(Cl)c(C(=O)N(Cc2ccccc2Cl)C2CCS(=O)(=O)C2)n1 (stereo not drawn)	i	-20%	·	·	-17%	i
CCOC(=O)c1sc2ccccc2c1S(=O)(=O)NCc1ccccc1OC	i	-23%	·	·	?	i
O=C(NC(c1cccnc1)c1ccc2c(c1)OCO2)C1CCN(CCOc2ccc(Cl)cc2Cl)CC1 (stereo not drawn)	i	-47%	?	18µM*	?	i
Cc1ccc(NC(=O)C(c2ccccc2)c2ccccc2)c(O)c1	i	-25%	-24%	-25%	16µM*	i
Cc1cccc(OCC(=O)NCC2(N3CCN(C)CC3)CCCCC2)c1C	·	-18%	·	·	-14%	·
Cc1ccc(OCCNC(=O)C(=O)NCc2ccco2)cc1	?	8%	?	4.1µM*	2%	?
Cc1cc2cc(C)c3nnc(SCC(=O)NCc4ccc5c(c4)OCO5)n3c2cc1C	i	0%	14%	3%	-2%	?
Cc1ccc(-n2nc3c4c(cccc4c2=O)-c2ccccc2-3)cc1	?	1%	1%	0%	20%	8.2µM*
SMILES	KB-3-1 cytotox	HepG2 tox	HT1080-NT tox	HT1080 IDH1KD tx	TGFb inhibitor	KB-V1 cytotox
O=c1c(=O)n(-c2ccccc2)ccn1Cc1c(F)cccc1Cl	·	-31%	·	·	1%	·
COc1ccc(-c2c(-c3ccc4c(c3)OCO4)noc2-c2ccsc2)cn1	i	-26%	·	·	?	?
COc1ccc(C(=O)CSc2nnc(-c3cccnc3)n2Cc2ccco2)cc1	i	-8%	16%	14%	2%	i
O=C(NCc1ccccc1F)C(=O)NCC(c1ccco1)S(=O)(=O)c1cccs1 (stereo not drawn)	i	4%	·	·	12%	i
CCCOc1cccc(C(=O)N(Cc2sccc2C)C2CCS(=O)(=O)C2)c1 (stereo not drawn)	·	0%	·	·	·	·
COc1cc(-c2cc(NC=O)c3ncc(-c4cccc(C(=O)N(C)C)c4)n3c2)cc(OC)c1OC	i	-40%	-23%	-10%	22%	i
COc1ccc2[nH]c(=O)c(CNC3CCCCC3)cc2c1	i	0%	0%	10%	-7%	i
C=CCN1C(C(=O)c2ccccc2)=C(OC(=O)COc2ccccc2)c2ccccc2S1(=O)=O	?	-24%	?	?	0%	12µM*
COc1ccc(Oc2nc(-c3ccccn3)ncc2OC)cc1	i	-2%	-2%	1%	0%	i
CCOc1cccc(N)c1	i	-1%	17%	-5%	-2%	i
CCCSCCCNC(=O)C1CCCN(C(=O)c2cnn(-c3ccccc3)c2-n2cccc2)C1 (stereo not drawn)	i	-23%	·	·	16µM*	i
CCC(C)Sc1cc(-c2nc3ccccn3c2NC2CCCCC2)ccc1OC (stereo not drawn)	?	-117%	26µM*	18µM*	?	12µM*!
CC(C)Oc1cc(NC(=O)CS(=O)CC(=O)Nc2cccc(C(F)(F)F)c2)c(Cl)cc1Cl (stereo not drawn)	i	-114%	?	?	11µM*	i
COc1cnc(-c2ccccn2)nc1Sc1c(Cl)cccc1Cl	?	-40%	16µM*	7.9µM*	-6%	2.9µM*
C#CCOCCOCCOCCNc1nc(N2CCN(C(=O)CCCCCCCCCCNC(=O)[C@@H]([C@H](C)O)n3cc(C)nn3)CC2)nc(N2CCN(C(=O)CCCCCCCCCCNC(=O)[C@@H]([C@H](C)O)n3cc(C)nn3)CC2)n1	?	-3%	-27%	21µM*	-9%	i
Cc1nc(C)n(CC(O)COc2ccc3ccccc3c2)n1 (stereo not drawn)	i	-7%	-6%	-1%	15%	21µM*
COc1ccccc1CNC(=O)COc1cc2c(c3oc(=O)cc(C)c13)CCC(C)(C)O2	i	-14%	-1%	-14%	-17%	16µM*
